Laboratory results published in PubChem BioAssay AID488969 (Vanderbilt High Throughput Screening Facility, 2010).
The full ranking holds about 110,000 compounds; the median of “z-score” is about -0.1, and the highest 2% start at about 2. The sample as a whole holds a higher share of the highest values than the screen did. The source made the active and inactive calls.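 The calls were made as follows: active = z-score in the third read window above 3 or below -3; inactive = the rest.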

What follows are molecules tested against Metabotropic glutamate receptor 8 (Rattus norvegicus) (UniProt P70579) (assay: rat mGluR8 modulators via GIRK flux, primary screen, cell-based, thallium flux, HTS (AID 488969)). Details: HEK293 rat mGluR8, GIRK (G protein-gated inwardly rectifying potassium channel) thallium flux, FluoZin2; at 10 µM; stronger effect = higher value; submaximal glutamate (EC20) added with thallium.
Sequence of Metabotropic glutamate receptor 8 (Rattus norvegicus) (P70579 whole entry, looked up): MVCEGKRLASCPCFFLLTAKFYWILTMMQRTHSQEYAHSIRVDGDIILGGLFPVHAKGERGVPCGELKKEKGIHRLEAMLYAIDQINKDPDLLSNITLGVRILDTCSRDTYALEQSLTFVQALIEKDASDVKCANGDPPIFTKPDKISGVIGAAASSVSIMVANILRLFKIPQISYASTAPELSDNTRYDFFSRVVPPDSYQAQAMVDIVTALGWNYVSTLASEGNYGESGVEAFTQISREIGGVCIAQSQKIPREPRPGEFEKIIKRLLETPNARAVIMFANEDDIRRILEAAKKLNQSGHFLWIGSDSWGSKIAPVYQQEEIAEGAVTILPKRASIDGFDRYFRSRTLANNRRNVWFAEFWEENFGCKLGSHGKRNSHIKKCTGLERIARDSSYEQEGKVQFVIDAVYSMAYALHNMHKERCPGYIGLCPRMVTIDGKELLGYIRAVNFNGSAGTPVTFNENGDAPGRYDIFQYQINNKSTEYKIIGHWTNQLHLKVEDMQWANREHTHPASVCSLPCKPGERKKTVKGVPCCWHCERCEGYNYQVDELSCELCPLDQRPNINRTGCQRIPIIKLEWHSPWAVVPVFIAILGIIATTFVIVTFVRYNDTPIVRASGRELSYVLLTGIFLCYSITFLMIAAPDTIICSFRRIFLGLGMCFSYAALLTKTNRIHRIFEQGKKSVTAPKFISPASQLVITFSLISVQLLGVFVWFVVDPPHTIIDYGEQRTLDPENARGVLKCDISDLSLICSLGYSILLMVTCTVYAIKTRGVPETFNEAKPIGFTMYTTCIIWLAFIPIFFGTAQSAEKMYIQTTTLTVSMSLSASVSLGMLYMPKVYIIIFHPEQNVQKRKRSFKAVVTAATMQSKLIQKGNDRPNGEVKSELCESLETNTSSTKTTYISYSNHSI
In the case of CCCN(C(=O)CSc1cc(-c2ccccc2)c2ccc(OC)cc2n1)C1CCS(=O)(=O)C1 (stereo not drawn), the z-score is reported as -0.403. In the case of CC(C)CNC(=S)NC(=O)c1ccc(Cl)cc1Cl, the z-score is reported as 13.8 (active). N#Cc1c[nH]n2c(=O)c3c(nc12)CCCC3 gave a z-score of -0.482. CCCOc1ccc(C2/C(=C(\O)c3c(C)[nH]c(C(=O)OC)c3C)C(=O)C(=O)N2CCN(C)C)cc1 (stereo not drawn) was tested, and the z-score was 0.491. Molecule COC(=O)c1ccc(NC(=O)CNCc2ccncc2)cc1 has a z-score of -0.143. CN(C(=O)c1ccccn1)c1nnc(-c2ccncc2)s1 gave a z-score of -0.931. Work on CC(=O)/C(=N\Nc1ccccc1)Sc1nnc(-c2ccccc2)n1-c1ccccc1 yielded a z-score of -0.24. For CCn1c(-c2csc(-c3ccccc3)n2)n[nH]c1=S, the z-score was 0.398. In the case of Cc1ccc(-c2noc(CCC(=O)NCC3CCN(Cc4cccc(C)c4)CC3)n2)cc1, the z-score is reported as 2.64. COC(=O)c1sccc1NC(=O)CSc1ccccc1NS(=O)(=O)c1ccc(Cl)cc1 was tested, and the z-score was 3.6 (active). COc1cccc(NC(=O)NCCCSC2CCCCC2)c1 was tested, and the z-score was 4.47 (active). In the case of Cc1ccc(NC(=O)COC(=O)CCC(=O)c2ccc(Cl)cc2)cc1S(=O)(=O)N(C)C, the z-score is reported as 3.92 (active). O=C(NC(=S)Nc1ccc2c(c1)OCO2)c1ccc(Cl)cc1 showed a z-score of 0.837. O=C(Nc1nnc(-c2ccc3c(c2)CCCC3)o1)C1CCCCC1 was tested, and the z-score was -0.309. Work on Cn1c(NC(=O)c2ccco2)cc(=O)n(C)c1=O yielded a z-score of -0.188. With O=C(NCc1cccs1)Nc1cccc(Cl)c1 the z-score was 0.43. Work on Cc1ccccc1NC(=O)c1cn(-c2ccccc2)nc1-c1ccccc1 yielded a z-score of 0.316. For CCCCOC(=O)c1ccc(NC(=S)NC(=O)c2c(Br)c(C)nn2C)cc1, the z-score was 4.24 (active). Cc1sc(NC(=O)C2C3CCC(O3)C2C(=O)O)c(C(=O)OC(C)C)c1-c1ccc(Cl)cc1 (stereo not drawn) was tested, and the z-score was -0.429. With Cc1ccccc1C(=O)NNC(=S)NC(=O)c1ccccc1 the z-score was 3.78 (active). For C/C(=N\NC(=O)CSc1nnc(C)s1)c1ccc(O)cc1, the z-score was 0.00192. With CC(=O)N1c2ccccc2C(C)(c2ccccc2)CC1(C)C (stereo not drawn) the z-score was -0.236. Molecule OC(CNCC1CCCO1)Cn1c2ccc(Cl)cc2c2cc(Cl)ccc21 (stereo not drawn) has a z-score of 0.381. CCCC(=O)Nc1cc(-c2nnc(OC)c3ccccc23)ccc1N1CCOCC1 showed a z-score of -0.445. Work on CCn1c(=O)n(Cc2ccco2)c(=N)c2c3c(sc21)COC(C)(C)C3 yielded a z-score of -0.025. Molecule CCCOc1ccc(-c2csc(N)n2)cc1[N+](=O)[O-] has a z-score of -0.349. CCOCC(=O)Nc1nc2ccc(C)cc2s1 showed a z-score of -0.0136. For O=C1/C(=C\c2ccccn2)SC(=S)N1Nc1ncc(C(F)(F)F)cc1Cl, the z-score was 3.17 (active). Cc1cc2ncn(C(=O)c3c(-c4c(Cl)cccc4Cl)noc3C)c2cc1C showed a z-score of 0.106. Molecule COc1ccc(NC(=O)c2cc3ccccn3n2)cc1 has a z-score of -0.0979. With CC(=O)CSc1nc(N)c(C#N)c(-c2cccs2)c1C#N the z-score was -0.18. In the case of N#CC1(P(=O)(c2ccccc2)c2ccccc2)CC1, the z-score is reported as -0.0596. Cc1cc(C)[n+](-c2ccc(F)cc2)c2[nH]c(=O)[nH]c(=O)c12 was tested, and the z-score was 0.407. With CCOc1ccc(-c2nnc(NC(=O)c3ccc(OCC(C)C)c(OC)c3)o2)cc1 the z-score was 10.4 (active). O=C(NC(=S)NNC(=O)c1cccs1)c1ccco1 was tested, and the z-score was 1.08. Molecule Cc1ccc(/C=N/n2c(-c3ccncc3)n[nH]c2=S)cc1 has a z-score of 0.0356. COc1ccc(N(CC(=O)Nc2ccccc2SC)S(C)(=O)=O)cc1OC gave a z-score of 0.573. Molecule C=CCn1c(SCC(=O)Nc2sccc2C(N)=O)nc2sc(CC)cc2c1=O has a z-score of -1.15. O=S1(=O)C[C@@H](O)[C@@H](Nc2ccc(Cl)cc2)C1 was tested, and the z-score was -0.343. Work on O=C(c1ccc(-n2cnnn2)cc1)N1CCCCC1 yielded a z-score of 0.294. O=C(NC(=S)Nc1ccccc1N1CCOCC1)c1ccc(-c2cc(Cl)ccc2Cl)o1 showed a z-score of 0.0698. Molecule COc1ccc(C)cc1S(=O)(=O)N(C)CC(=O)NC1CCCC1 has a z-score of -0.639. For CCOc1ccc(/C=C/C(=O)NCCc2ccc(OC)c(OC)c2)cc1, the z-score was -0.114. Work on CC(C)(C)S(=O)(=O)c1nc2ccccc2s1 yielded a z-score of 0.279. Fc1cc(Br)ccc1NC(=S)NCCc1ccccc1 was tested, and the z-score was 7.09 (active). COc1cccc(C(=O)NCc2cn3ccsc3n2)c1 was tested, and the z-score was 15.2 (active). COc1ccc(NC(=O)c2ccco2)cc1NC(=O)c1ccc(Br)o1 was tested, and the z-score was -0.82. With Cc1ccc(C(=O)CSc2nnc(-c3ccccc3)o2)cc1 the z-score was 0.068. Molecule CCCCN(CCCC)CC(O)CN(c1cc([N+](=O)[O-])ccc1OC)S(=O)(=O)c1ccccc1 (stereo not drawn) has a z-score of 0.91. Molecule CCS(=O)(=O)NC(C)C(c1cccs1)N1CCN(c2ccc(F)cc2)CC1 (stereo not drawn) has a z-score of 0.062. With Cc1nn(C)cc1C1Nc2ccccc2C(=O)N1O (stereo not drawn) the z-score was -0.121. With COc1cc(OC)nc(NC(=O)CSc2nc3ccccc3o2)n1 the z-score was -0.294. In the case of C=C(C)C1CC=C(C)/C(=N/NC(=S)Nc2ccccc2)C1 (stereo not drawn), the z-score is reported as 2.35. For COC(=O)C1=NN(C(=O)c2ccccc2)C(C)(O)C1 (stereo not drawn), the z-score was 0.19. Molecule Cc1ccc(C(=O)O)cc1S(=O)(=O)N1CCOCC1 has a z-score of -0.267. Cc1c(C(=O)NC(=S)Nc2ccccc2N2CCCC2)cccc1[N+](=O)[O-] was tested, and the z-score was 3.83 (active). For COC(=O)C1CCCN1C(=O)c1cccs1 (stereo not drawn), the z-score was 5.05 (active). O=C(Nc1ccccc1)Nc1nnc(-c2ccccc2)o1 was tested, and the z-score was -0.193. Molecule COc1ccccc1NCC(=O)N/N=C(\C)c1ccc(Br)s1 has a z-score of -0.279. With COc1ccccc1NC(=S)NCc1ccc2c(c1)OCO2 the z-score was -0.0224. Work on Cn1cccc1/C=N/n1c(-c2ccc(Cl)cc2Cl)n[nH]c1=S yielded a z-score of 2.46. For COc1ccc2c(c1)-c1c(sn(-c3ccccc3)c1=S)C(C)(C)N2, the z-score was -0.192. For CCOC(=O)Cc1csc(NC(=S)NC(=O)c2ccc(C)cc2)n1, the z-score was 8.13 (active). Cc1nnc(SCC(=O)NCc2ccco2)n1-c1ccccc1 gave a z-score of -0.0052. For COc1ccc(Cn2c(=S)[nH]c3ccsc3c2=O)cc1, the z-score was 3.86 (active). Cc1ccc2nc(NC(=O)c3ccc4ncsc4c3)sc2c1 showed a z-score of 0.195. Molecule Cc1c(C2Nc3ccccc3C(=O)N2O)cnn1C (stereo not drawn) has a z-score of 0.189. For COc1ccc(CCC(C)NCC2CCCCC2)cc1 (stereo not drawn), the z-score was 0.819. Molecule COc1ccc(N(CC(O)CN2C(=O)NC(C)(C)C2=O)S(=O)(=O)c2ccccc2)cc1 (stereo not drawn) has a z-score of -0.294. CCC(Sc1nc2ccccc2c(=O)[nH]1)C(=O)O (stereo not drawn) gave a z-score of 0.219. In the case of Cc1ccc(CN(Cc2ccc(C)o2)C(=S)NCC(=O)O)cc1, the z-score is reported as -0.00212. Molecule COc1cc(/C=C/C(=O)OCC(=O)Nc2ccc(C)c(S(=O)(=O)N3CCCCC3)c2)ccc1O has a z-score of -0.427. With C=CCN1C(=O)/C(=C2/Sc3ccccc3N2C)SC1=Nc1c(C)n[nH]c1C the z-score was 3.97 (active).
